Assay [1] concerns Human papillomavirus type 1a protein E7 (residues 44-93). Kind of assay: small molecules binding HPV E7 44-93 – biochemical, small-molecule microarray, residues 44-93, 635 nm fluorescence, primary screen (AID 1108).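 Note: E7 fragment applied at 1 µg/mL in TBST for 1 h at 4 C; score combines spot fluorescence with its signal to noise ratio.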 The conditions noted are these: fluorescence 635 nm, higher = more signal.
The nature of assay [2]: hepatitis C replication reporter changes, two-sided – Huh7 cells, luciferase reporter, HCV replication inhibitor project, primary screen (AID 1109).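 Note: huh7 hepatoma cells harbouring a luciferase neomycin HCV replicon reporter; luciferase luminescence as measure of HCV replicon replication; test concentration not given here.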 The settings on record: Huh7 HCV replicon luciferase reporter, 48 h; higher = more signal.
Assay [3] has as its target Left-right determination factor 2 (Homo sapiens) (UniProt O00292). The experiment in a line: small molecules binding LEFTY2 protein – biochemical, small-molecule microarray, 635 nm fluorescence scan, primary screen (AID 1110). The conditions noted are these: higher = more signal.
For assay [4], the target named is Calmodulin-1 (Homo sapiens) (UniProt P0DP23). The experiment in a line: small molecules binding calmodulin-1 with EGTA – biochemical, small-molecule microarray, Cy5-labelled CALM1, profiling panel (AID 1111).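 Note: labelled calmodulin applied in Tris saline Tween buffer holding calcium plus EGTA and DTT.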 The settings on record: Cy5-CALM1 binding fluorescence, higher = more signal.
For assay [5] the target is unchanged. Kind of assay: small molecules binding Ca-loaded calmodulin-1 – biochemical, small-molecule microarray, Cy5-labelled CALM1, plus calcium, artefact control for SMM control-protein annotation, profiling panel (AID 1112).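 Note: score merges spot fluorescence with signal to noise from triplicate slides.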 The settings on record: Cy5-CALM1 binding fluorescence, higher = more signal.
Assay [6] is described as follows: probe aWnt5a binding to arrayed compounds – biochemical, biotinylated probe, 635/667 nm fluorescence, primary screen (AID 1113).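 Note: score merges 667 nm fluorescence intensity with signal-to-noise per printed feature.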 The conditions noted are these: small-molecule microarray, higher = more signal.
A short description of assay [7]: probe aShh binding to arrayed compounds – biochemical, biotinylated probe, 635/667 nm fluorescence, primary screen (AID 1114).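 Note: probe is biotin-labelled aShh protein from a stem cell growth factor screen; measures binding of labelled protein to compounds printed on the slide; score merges feature fluorescence at 667 nm with signal-to-noise.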 The conditions noted are these: small-molecule microarray, higher = more signal.
Assay [8] is described as follows: probe aNog binding to arrayed compounds – biochemical, biotinylated probe, 635/667 nm fluorescence, primary screen (AID 1115).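 Note: probe is biotinylated aNog protein used at 0.15 µg/mL for 1 h at 4 C; z-score combines 667 nm fluorescence of each spot with its signal to noise.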 The conditions noted are these: small-molecule microarray, higher = more signal.
Assay [9] concerns the target Torsin-1A-interacting protein 1 (Homo sapiens) (UniProt Q5JTV8). Kind of assay: compound microarray binding of lysate hLAP1 – cell lysate, small-molecule microarray, COS7 lysate, 635/667 nm fluorescence, primary screen (AID 1116). The settings on record: 635 nm fluorescence, higher = more signal.
Assay [10] deals with Alpha-bungarotoxin (Bungarus multicinctus) (UniProt P60615). The experiment in a line: compounds binding labelled alpha-BTX control protein – biochemical, small-molecule microarray, Alexa647 label, 635/667 nm fluorescence, artefact control for SMM control protein annotation, profiling panel (AID 1117). The settings on record: alpha-BTX-A647 binding fluorescence, higher = more signal.
Sequence of Alpha-bungarotoxin (Bungarus multicinctus) (P60615 whole entry, looked up): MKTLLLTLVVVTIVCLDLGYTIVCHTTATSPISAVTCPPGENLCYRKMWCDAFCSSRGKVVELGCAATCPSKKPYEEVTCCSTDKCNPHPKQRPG

In assay [11] the target is Albumin (Bos taurus) (UniProt P02769). The experiment in a line: compounds binding labelled BSA control protein – biochemical, small-molecule microarray, Alexa647 label, 635/667 nm fluorescence, artefact control for SMM control protein annotation, profiling panel (AID 1118).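 Note: score merges 667 nm emission intensity and signal-to-noise per printed compound spot.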 The settings on record: BSA-A647 binding, fluorescence 635 nm, higher = more signal.
Sequence of Albumin (Bos taurus) (P02769 whole entry, looked up): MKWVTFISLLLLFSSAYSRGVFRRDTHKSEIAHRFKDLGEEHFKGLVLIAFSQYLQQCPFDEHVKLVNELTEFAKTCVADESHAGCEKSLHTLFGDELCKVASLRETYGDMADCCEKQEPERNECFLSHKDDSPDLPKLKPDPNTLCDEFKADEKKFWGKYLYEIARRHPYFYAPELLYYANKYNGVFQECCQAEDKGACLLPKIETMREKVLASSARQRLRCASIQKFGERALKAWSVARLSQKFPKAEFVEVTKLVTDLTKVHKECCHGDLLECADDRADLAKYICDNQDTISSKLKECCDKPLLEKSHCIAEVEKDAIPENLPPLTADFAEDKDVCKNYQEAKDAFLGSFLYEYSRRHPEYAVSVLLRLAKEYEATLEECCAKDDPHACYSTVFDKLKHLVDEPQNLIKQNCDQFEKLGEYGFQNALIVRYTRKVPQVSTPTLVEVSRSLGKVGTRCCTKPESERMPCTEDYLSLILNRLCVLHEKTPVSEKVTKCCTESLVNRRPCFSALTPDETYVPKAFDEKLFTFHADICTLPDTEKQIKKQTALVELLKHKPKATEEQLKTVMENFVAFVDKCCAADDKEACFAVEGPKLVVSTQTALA
Assay [12] can be described thus: probe aXIP binding to arrayed compounds – biochemical, NeuroSMM set, 635/667 nm fluorescence, primary screen (AID 1119).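 Note: probe is the protein aXip251-270 applied at 1 µg/mL to compound-printed slides; binding of probe to printed compounds measured as 667 nm fluorescence plus signal to noise.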 The conditions noted are these: small-molecule microarray, higher = more signal, called active from +8 up or from −8 down.
The nature of assay [13]: probe aNOTCH3 binding on compound microarray – biochemical, small-molecule microarray, 635/667 nm fluorescence, primary screen (AID 1120).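 Note: probe is a biotin-tagged antibody raised against NOTCH3 rather than NOTCH3 protein; score merges spot fluorescence near 667 nm with spot signal to noise.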 The settings on record: higher = more signal.
Assay [14] in a line: probe aNOTCH2 binding on compound microarray – biochemical, small-molecule microarray, 635/667 nm fluorescence, primary screen (AID 1121).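 Note: score merges feature fluorescence read at 667 nm with its signal to noise.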 The conditions noted are these: higher = more signal.
Assay [15] addresses Carbonic anhydrase 2 (Homo sapiens) (UniProt P00918). The experiment in a line: compounds binding carbonic anhydrase 2 – biochemical, small-molecule microarray, Alexa647-labelled CAII, profiling panel (AID 1122). The settings on record: CAII-A647 binding fluorescence, higher = more signal.
Assay [16] can be described thus: COS7 lysate on small-molecule microarray, probe aHis, 635 nm (AID 1123).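 Note: z-score combines 667nm fluorescence intensity with signal-to-noise per printed compound spot.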 The conditions noted are these: COS7 cell lysate, fluorescence, higher = more signal.
Assay [17] is described as follows: probe aLAP1 signal on lysate-treated microarray – cell lysate, small-molecule microarray, COS7 lysate, primary screen (AID 1124).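 Note: lysate comes from COS7 cells expressing LAP1 and is applied at 0.3 µg/mL; score merges spot fluorescence near 667 nm with signal-to-noise over triplicate slides.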 The settings on record: probe aLAP1, fluorescence, higher = more signal.
The subject of assay [18] is Sam68 (KHDRBS1). Kind of assay: compounds binding KHDRBS1 protein – biochemical, small-molecule microarray, 635 nm fluorescence, primary screen (AID 1125).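 Note: score merges 667 nm channel intensity with signal to noise over triplicate slides.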 The settings on record: higher = more signal.
In assay [19] the test system is Chordin-like protein 2 (CHRDL2). The experiment in a line: compounds binding chordin-like 2 – biochemical, small-molecule microarray, 635 nm fluorescence, primary screen (AID 1126).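 Note: printed compound slides probed with Chrdl2 protein at 4 µg/mL for 1 h at 4 C; score merges 667 nm emission intensity with signal to noise over three replicate slides.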 The settings on record: fluorescence 635 nm, higher = more signal.
For assay [20], the target named is Concanavalin-A (Canavalia ensiformis) (UniProt P02866). The experiment in a line: compounds binding concanavalin A lectin – biochemical, small-molecule microarray, Alexa647 label, 635 nm, artefact control for SMM control protein annotation, primary screen (AID 1127).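 Note: z combines 667 nm emission intensity with signal-to-noise across three replicate slides.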 The conditions noted are these: ConA-A647 binding fluorescence, higher = more signal.
Sequence of Concanavalin-A (Canavalia ensiformis) (P02866 whole entry, looked up): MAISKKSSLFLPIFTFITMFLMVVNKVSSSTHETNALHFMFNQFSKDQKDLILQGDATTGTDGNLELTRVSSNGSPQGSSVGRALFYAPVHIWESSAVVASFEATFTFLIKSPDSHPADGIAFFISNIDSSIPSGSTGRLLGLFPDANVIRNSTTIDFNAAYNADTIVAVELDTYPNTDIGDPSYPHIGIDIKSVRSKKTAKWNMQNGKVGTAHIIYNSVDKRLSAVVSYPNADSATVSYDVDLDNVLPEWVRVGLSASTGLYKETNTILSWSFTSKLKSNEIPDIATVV

SMILES strings stand for the structures. Active and inactive are the calls of the source.

Sequence of Left-right determination factor 2 (Homo sapiens) (O00292 whole entry, looked up): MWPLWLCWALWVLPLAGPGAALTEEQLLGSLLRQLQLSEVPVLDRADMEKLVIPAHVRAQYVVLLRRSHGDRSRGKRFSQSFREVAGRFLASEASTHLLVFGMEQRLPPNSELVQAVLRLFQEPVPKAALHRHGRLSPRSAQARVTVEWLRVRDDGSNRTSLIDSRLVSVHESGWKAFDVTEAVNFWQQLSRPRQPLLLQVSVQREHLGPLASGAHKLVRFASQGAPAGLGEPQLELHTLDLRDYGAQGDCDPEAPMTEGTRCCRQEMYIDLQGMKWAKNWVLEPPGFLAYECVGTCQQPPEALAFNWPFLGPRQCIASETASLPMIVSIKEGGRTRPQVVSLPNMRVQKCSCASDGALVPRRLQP
Sequence of Torsin-1A-interacting protein 1 (Homo sapiens) (Q5JTV8 whole entry, looked up): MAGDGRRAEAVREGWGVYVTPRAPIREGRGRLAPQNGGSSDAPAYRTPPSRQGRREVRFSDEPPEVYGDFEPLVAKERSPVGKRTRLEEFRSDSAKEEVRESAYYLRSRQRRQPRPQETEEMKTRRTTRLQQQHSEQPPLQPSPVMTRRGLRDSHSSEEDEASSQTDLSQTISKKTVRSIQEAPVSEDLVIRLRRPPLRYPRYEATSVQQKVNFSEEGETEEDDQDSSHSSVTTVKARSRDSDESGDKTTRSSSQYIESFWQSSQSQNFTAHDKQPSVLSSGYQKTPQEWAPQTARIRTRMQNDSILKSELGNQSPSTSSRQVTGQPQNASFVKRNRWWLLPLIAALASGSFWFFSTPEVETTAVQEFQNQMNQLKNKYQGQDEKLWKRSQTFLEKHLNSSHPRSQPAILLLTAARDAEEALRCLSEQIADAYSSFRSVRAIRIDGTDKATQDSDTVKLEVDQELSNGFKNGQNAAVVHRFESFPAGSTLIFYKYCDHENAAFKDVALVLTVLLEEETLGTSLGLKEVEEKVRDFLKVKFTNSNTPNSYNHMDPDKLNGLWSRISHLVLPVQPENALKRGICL

`CCCCCC1=C2CNC(CCC)(C(=O)OC)C=C2C(C)C1=O` (stereo not given): the composite z-score is 0.514 in assay [1]; -0.477 in assay [3]; 1.42 in assay [4]; 1.27 in [5]; -0.0125 in assay [6]; 0.811 in assay [7]. The composite z-score in [8] came out at 1.66; in assay [9], 0.997; in assay [10], 0.334; in assay [11], 0.912; in assay [13], 0.227; in [14], 0.153. Moreover, the composite z-score in [15] was 0.698; in [16] it was 1.61; in assay [17], 0.448; in assay [18], 0.273; in assay [19] it was -0.723; in assay [20], 0.236. The compound also gave a z-score in assay [2] of -0.183. Moreover, in assay [12], the composite Z-score is 0.956 (inactive).

In the case of `CCCC=C(CCC)[C@@H](NC(=O)Oc1ccc(F)cc1)c1ccc(C(=O)OC)cc1`, the composite z-score in assay [1] is 1.32; in [3] it was 0.354; in [4], 0.977; in assay [5], 1.13; in [6], 0.0307; in [7] it was 0.336. Moreover, the composite z-score in [8] was 0.83; in assay [9], 0.303; in assay [10] it was 0.799; in assay [11] it was 0.673; in assay [13], 0.209; in assay [14], -0.0817. Besides, the composite z-score in [15] was 0.31; in assay [16], 1.9; in assay [17] it was 0.0052; in assay [18] it was 1.19; in [19], -0.813; in [20] it was 0.977. In addition, the z-score in [2] was -2.48. For the same compound, the composite Z-score in assay [12] is -0.594 (inactive).

With `[N-]=[N+]=NCc1ccccc1C[C@]1(C(=O)N2CCOCC2)N=C(c2ccc(OCCCO)cc2)O[C@H]1c1ccccc1N=[N+]=[N-]`, the composite z-score in assay [1] was 1.44; in assay [3] it was 0.536; in [4] it was 1.14; in assay [5], 0.792; in assay [6], 0.0873; in assay [7], 0.385. The composite z-score in assay [8] is 0.49; in [9], 1.73; in assay [10], 1.14; in assay [11], 0.889; in assay [13], 0.311; in assay [14], -0.0301. For the same compound, the composite z-score in assay [15] was found to be 0.53; in [16] it was 2.53; in assay [17], 0.798; in assay [18] it was 1.34; in assay [19], 0.519; in [20] it was 1.04. The compound also showed a z-score in assay [2] of -2.21. In assay [12], the composite Z-score is -0.235 (inactive).

On to `O=C1OCC=C[C@H]2OC34C=CCN(CCN5CCOCC5)C(=O)[C@H]3N(CCCO)C(=O)[C@@H]4[C@@H]12` (stereo not given in full), for which the composite z-score in [1] was 0.449; in [3], -0.235; in assay [4], -0.0514; in assay [5] it was -0.944; in assay [6], -0.18; in [7], -0.223. For the same compound, the composite z-score in assay [8] is -0.326; in [9], 0.819; in [10], -0.0967; in assay [11], 0.416; in [13], -0.206; in assay [14], -0.122. The composite z-score in assay [15] is -0.0692; in [16] it was 0.357; in [17], -0.126; in assay [18] it was 0.356; in assay [19], 0.0732; in assay [20], 0.551. The same compound showed a z-score in assay [2] of 0.658. In [12], the composite Z-score is 0.103 (inactive).

Consider `O=C1[C@H]2C=C(Br)[C@H](C[C@@H]2OCCCCO)[C@@]12CO2`, for which the composite z-score in [1] was -0.875; in assay [3], 0.307; in assay [4] it was -0.442; in assay [5], -1.04; in assay [6], -0.0944; in [7], 0.149. Further, the composite z-score in assay [8] is 0.101; in [9], -0.272; in [10] it was -0.032; in [11], 0.0664; in assay [13], -0.0918; in assay [14] it was -0.162. Besides, the composite z-score is -0.191 in assay [15]; -0.574 in assay [16]; 0.102 in assay [17]; -0.264 in assay [18]; 0.483 in assay [19]; -0.0118 in [20]. Moreover, in assay [2], the z-score was -1.98. In addition, the composite Z-score in assay [12] is 0.572 (inactive).

In the case of `O=C1O[C@H](c2ccccc2)[C@H](c2ccccc2)N2[C@H]1[C@@H](C(=O)N1CCN(c3ncccn3)CC1)[C@]1(C(=O)Nc3ccc(C#CC4=CCCCC4)cc31)[C@H]2c1ccc(O)cc1`, the composite z-score was 1.41 in [1]; 0.144 in assay [3]; 0.961 in [4]; 0.336 in [5]; -0.0721 in assay [6]; -0.221 in assay [7]. In addition, the composite z-score in assay [8] is 0.113; in assay [9], 0.792; in [10], 1.44; in [11] it was 0.444; in assay [13], 0.0533; in [14], -0.0282. Besides, the composite z-score was 0.413 in [15]; 1.81 in assay [16]; 0.853 in assay [17]; 1.3 in assay [18]; -0.0356 in assay [19]; 0.893 in [20]. The same compound registered a z-score in assay [2] of -1.98. For the same compound, the composite Z-score in assay [12] is -0.239 (inactive).

The values above are taken from PubChem BioAssay.
